Compound activity (PubChem)
In the library only some 2.2% were active in any assay of this set; here they are far more common.
HSP90 inh – HSP90 inhibitors, primary screen, cell lysate, luminescence; Heat shock protein HSP 90 (rabbit reticulocyte lysate; luciferase refolding); inhibition, % at 5.6 µM; hit rate 0.91% among 290,000; Rabbit reticulocyte lysate, luciferase refolding luminescence, 3 h; AID 1789, 2009;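 active = inhibition above the screen-wide mean plus 3 SD, computed separately per campaign, cut at about 16% in these data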;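 also: inhibitors lower the luminescence because luciferase stays unfolded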
LGR2 antag – inhibitors of bursicon-induced LGR2 CRE-luciferase signal, primary screen, cell-based, HEK293, CRE-luciferase reporter, bursicon stimulation; bursicon-stimulated, 4 h; hit rate 0.35% among 380,000; Drosophila bursicon receptor LGR2 (rickets); inhibition, % at 9.99 µM;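 active = drop in luminescence signal, shown as inhibition above about 50% in the replicate tests, limit read from the data, passing the limit was not always enough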;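 also: agonist challenge used bursicon conditioned medium at about half maximal strength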
TWEAK Fn14 block – inhibitors of TWEAK-Fn14 signaling, primary screen, luciferase reporter cells, uHTS. TWEAK-stimulated Fn14 reporter cells, luciferase luminescence, 8 h. inhibition, % at 10 µM. hit rate 2% among 360,000. AID 1159606, 2016; in the data active = inhibition above about 50%
TROY signal inh – inhibitors of TROY-driven NF-kB signaling, primary screen, Q293 LMP1-TROYcd cells, NF-kB luciferase, uHTS. hit rate 0.98% among 360,000. inhibition, % at 10 µM. Q293 LMP1-TROYcd NF-kB luciferase reporter, 4 h;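 active = compounds whose plate-normalised and pattern-corrected inhibition of the luciferase reporter signal at the single screening dose is 50% or more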
Hits are given with their value; 0 = inactive; - = no result given; ! = a repeat was not active.

SMILES	HSP90 inh	LGR2 antag	TWEAK Fn14 block	TROY signal inh
Cc1ccc(S(=O)(=O)N[C@H]2C=C[C@@H](CC(=O)N3CCC(Cc4ccccc4)CC3)O[C@H]2CO)cc1	-	0	-	-
COc1ccc(S(=O)(=O)Nc2cccc3c2O[C@H](CN(C)C(=O)Nc2ccc4c(c2)OCO4)[C@H](C)CN([C@@H](C)CO)C3=O)cc1	-	0	-	-
NNC(=O)c1[nH]c2ccc([N+](=O)[O-])cc2c1-c1ccccc1	0	0	0	0
O=C(Nc1cccc(C(F)(F)F)c1)c1cccc2c(-c3cccnc3)coc12	-	-	0	0
COc1ccccc1CN(C)C(=O)c1cc(-c2cccs2)nc2ccccc12	0	0	74	0
Cc1ccccc1-c1ccc(=O)n(CC(=O)Nc2ccc(C(=O)N3CCCC3)cc2)n1	0	-	0	0
CO[C@@H]1CN(C)C(=O)c2cc(NC(C)=O)ccc2OC[C@H](C)N(CCc2ccccc2)C[C@@H]1C	-	0	-	-
C[C@@H]1CCCCO[C@H](CN(C)C(=O)NC2CCCCC2)[C@@H](C)CN([C@@H](C)CO)C(=O)c2cc(NS(C)(=O)=O)ccc2O1	-	0	-	-
CCOC(=O)CS(=O)(=O)c1nc(-c2ccccc2)cc(C(F)(F)F)n1	0	-	0	0
O=C(C[C@@H]1CC[C@@H]2[C@H](COC[C@H](O)CN2C(=O)Nc2ccc(Cl)c(Cl)c2)O1)NC1CCC1	-	0	-	-
COc1ccc(NC(=O)Nc2ccc3c(c2)CC(=O)N([C@@H](C)CO)C[C@H](C)[C@H](CN(C)S(=O)(=O)c2cccs2)O3)cc1	-	0	-	-
COCCn1c(C)cc(C(=O)CSc2nnnn2C2CCCC2)c1C	-	79.9	74.9	0
Cc1cccc(NC2=C/C(=N/S(=O)(=O)c3cccs3)c3ccccc3C2=O)c1	0	0	97.2	0
CCC(=O)Nc1ccc2c(c1)OC[C@@H](C)N(C(=O)CN(C)C)C[C@H](C)[C@@H](OC)CN(C)C2=O	-	0	-	-
COc1ccc2c3c(n(C)c2c1)[C@@H](CO)N(C(=O)NC(C)C)CC31CN(Cc2nccs2)C1	-	0	-	-
Cc1ccnc(Nc2nc(-c3ccc(F)cc3)cs2)c1	0	0	0	58.8
CC(C)c1nnc(NC(=O)CCS(=O)(=O)c2ccccc2)s1	0	0	0	0
C[C@H]1CN([C@@H](C)CO)C(=O)c2cccc(NC(=O)Nc3cccc4ccccc34)c2O[C@H]1CN(C)S(C)(=O)=O	-	0	-	-
Cc1nnc(SC(=O)N2c3ccccc3Sc3ccccc32)s1	0	-	90	0
O=C(Nc1cccc(-c2csc(Nc3ccc(Cl)cc3)n2)c1)c1cc([N+](=O)[O-])cc(C(F)(F)F)c1	-	0	51	0
COc1cc(CC(NC(C)=O)C(=O)NC2CCN(C(=O)c3ccc(C)cc3)CC2)cc(OC)c1 (stereo not drawn)	0	0	0	0
Cc1c(/C=N/NC(=O)c2cccnc2)c2ccccc2n1Cc1ccccc1	0	0	56	0
CCc1ccc2[nH]c(=O)c(CN(Cc3ccccc3)C(=O)Nc3ccccc3OC)cc2c1	0	0	0	55
Nc1ccc(S(=O)(=O)NC2=NCCCCC2)cc1N	0	0	0	0
CC(NC(=O)OCc1ccccc1)C(=O)Oc1cc2oc(=O)cc(-c3ccccc3)c2cc1Cl (stereo not drawn)	0	0	71.5	0
SMILES	HSP90 inh	LGR2 antag	TWEAK Fn14 block	TROY signal inh
O=C(Nc1cccc(F)c1)c1ccc(-c2cccnc2)c2ccoc12	-	-	76.5	0
COc1ccc(-c2nc3ccccc3s2)cc1	17.7	80.3	75.0	51.5
CCOC(=O)c1c(-c2ccc(OC)cc2)csc1NC(=O)CCN1CCOCC1	0	0	0	0
COc1ccc(-c2nc(CN3CCN(c4ncnc5ccccc45)CC3)c(C)o2)c(OC)c1	0	0	59.0	0
C[C@H]1CN([C@@H](C)CO)S(=O)(=O)c2ccc(C#CC3(O)CCCC3)cc2O[C@H]1CN(C)C(=O)Cc1cccnc1	-	0	-	-
Cc1noc(C)c1S(=O)(=O)Nc1ccc2c(c1)C(=O)N([C@@H](C)CO)C[C@@H](C)[C@H](CN(C)CC1CC1)OCCCC[C@H](C)O2	-	0	-	-
O=S(=O)(CC(CN1CCCCC1)N1CCCCC1)c1ccc2ccccc2c1 (stereo not drawn)	0	50.1	0	0
CCOc1ccc(-c2nc(CSCC(=O)NCc3ccco3)c(C)o2)cc1	0	-	65	0
O=C1C(Cl)=C(Nc2ccc(O)cc2)C(=O)c2ccccc21	0	0	0	64.2
O=C(C[C@H]1C=C[C@H](NC(=O)c2ccncc2)[C@H](CO)O1)Nc1ccc(-c2ccccc2)cc1	-	0	-	-
CC1=Nc2cccc3cccc(c23)N1C	0	0	0	0
c1ccc2c(NCCCN3CCOCC3)c3ccccc3nc2c1	0	90	-	-
